Sampled rows, rich in hits. Any-hit rate of the full collection: about 6.5%.
Marburg entry inh: blocks Marburg virus binding to or entry into cells; Marburg virus pseudotyped entry inhibition, cell reporter; Potency, µM (highest dose often 37.8 µM), hits mostly inhibitors; actives 1.8% (n = 300,000); AID 540276; calls by dose curve; tested in HEK293 cells
HCMV antiviral: blocks human cytomegalovirus replication; HFF cells, HCMV-luciferase reporter, 72 h; active compounds read low; activity change, negative = inhibition, % at 57.5 µM; actives 4.5% (n = 410,000); in the data active = activity change below about -60%; inconclusive = no clear call, values can overlap the other calls; inactive = above about -39%
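Compounds were evaluated in HFFs infected with an HCMV luciferase reporter virus (MOI 1 PFU/cell). Luciferase in lysates collected 72 h post infection served as the replication measure.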
FMDV antiviral: foot and mouth disease virus antiviral activity; FMDV antiviral cell-based qHTS; Potency, µM (highest dose often 57.9 µM), most hits filed as inhibitors; actives 1.2% (n = 410,000); calls by dose curve; tested in HEK293T cells; note: read-out not given here; nearly all actives have a fitted effect of over 45% in size
VACV Venus inh: vaccinia inhibition (Venus reporter) | Potency, µM (doses to about 36.5 µM), actives largely listed as inhibitors | actives 0.46% (n = 330,000) | Vaccinia virus Venus reporter expression, fluorescence; calls by dose curve; tested in A549 cells; note: nearly all actives have a fitted effect of over 30% in size
Lassa entry inh: Lassa virus entry inhibition; actives 1.2% (n = 300,000); Potency, µM (series often up to 37.9 µM), actives largely listed as inhibitors; Lassa virus pseudotype entry inhibition, cell reporter; calls by dose curve; tested in HEK293 cells; note: nearly all actives have a fitted effect of over 50% in size
VACV mCherry inh: vaccinia inhibition (mCherry reporter) | Vaccinia virus mCherry reporter infection, fluorescence | Potency, µM (series often up to 36.5 µM), most hits filed as inhibitors | actives 0.63% (n = 310,000) | AID 720579; calls by dose curve; tested in A549 cells; note: nearly all actives have a fitted effect of over 35% in size
Hits are given with their value; – = inactive; ? = inconclusive; · = not tested or not shown; [ ] = remark or other dose.

SMILES	Marburg entry inh	HCMV antiviral	FMDV antiviral	VACV Venus inh	Lassa entry inh	VACV mCherry inh
Cc1ccc(-c2nn(CC(=O)Nc3cccc(C(F)(F)F)c3)c(=O)c3ccccc23)cc1	?	–	–	–	?	–
CC(=O)Nc1ccc(OS(=O)(=O)c2ccc([N+](=O)[O-])cc2)cc1	·	-62.2	–	·	·	·
COCCN(CCOC)C(=O)c1cc2c(=O)n3ccccc3nc2n1C	·	–	–	–	–	–
CC(C)n1c(NCCO)nc2ccccc21	–	–	–	–	–	–
CC(C)c1ccc(CN2CCC3(CCC(CNC(=O)c4ccn(C)n4)O3)CC2)cc1 (stereo not given)	·	·	–	–	·	–
NC(N)=N/N=C/c1ccc(OS(=O)(=O)c2ccccc2)cc1	·	-82.0	–	·	·	·
CC1Cc2cc(S(=O)(=O)N3CCC(C(=O)Nc4ccccn4)CC3)ccc2N1C(=O)C1CCC1 (stereo not given)	?	-73	?	–	?	–
CCC(N)(C(=O)O)c1ccc(C(=O)O)cc1 (stereo not given)	·	·	–	–	·	–
CCCC(=O)NC(c1ccc(OC)c(OC)c1)c1c(O)ccc2ccccc12 (stereo not given)	–	–	–	–	–	–
CN(C)/C=C(/C(=O)c1ccc(Cl)cc1)S(C)(=O)=O	?	-103.1	–	–	–	–
CCOC(=O)C1CCN(c2c([N+](=O)[O-])c(C(Cl)Cl)nn2-c2ccccc2)CC1	–	–	·	–	9.2µM	–
Cc1cccn2c(=O)c(/C=C(\C#N)C(=O)NC3CCS(=O)(=O)C3)c(Oc3ccc(F)cc3)nc12 (stereo not given)	?	–	28µM	–	–	–
C[C@H]1[C@@H](NC(=O)Nc2ccc3c(c2)OCO3)CC[C@@]23CCCN2C(=O)CCC[C@@H]13	·	-92	·	·	·	·
O=C(N/N=C/c1sc(=O)n(Cc2ccc(Br)cc2)c1Cl)c1ccco1	?	-92	–	–	?	–
COC(=O)c1ccc(CN2C(=O)[C@]3(O[C@H](C)CC4=CCCC43)c3c(Br)cccc32)cc1 (stereo not given in full)	–	·	·	·	·	·
OCCN(CCO)CC(O)COc1ccc(C23CC4CC(CC(C4)C2)C3)cc1 (stereo not given)	?	-62	–	–	?	–
CCOC(=O)C1CCCN(S(=O)(=O)c2ccc(S(=O)(=O)N(CC)CC)cc2)C1 (stereo not given)	·	-69.8	?	–	·	–
CCOC(=O)c1nnn(C(CC)C(=O)Nc2ccc(F)cc2)c1C(=O)OCC (stereo not given)	–	–	–	–	–	–
COc1ccc(C(=O)/C=C/c2ccc(N(C)C)cc2)c(OC)c1	7.1µM	–	–	–	10µM	?
CCN1CCCC1CNCc1cc2c(OC)c(OC)c(OC)cc2nc1N(C)C (stereo not given)	·	·	–	–	·	–
O=C(NCc1cccnc1)c1cccc(S(=O)(=O)N2CCCCC2)c1	–	-80.8	–	–	–	–
Cn1cc(SCC(=O)N2CCN(c3ccccc3)CC2)c2ccccc21	·	-84.4	–	–	·	–
C/C(CCN1CCc2nc(-c3ccccc3)c(-c3ccccc3)cc2C1)=N\OC[C@@H](O)[C@H]1O[C@@H]2OC(C)(C)O[C@@H]2[C@H]1O	–	·	·	·	·	·
CC1Cc2ccccc2N1C(=O)CSc1nc2c(c(=O)n(C)c(=O)n2C)n1Cc1ccc(F)cc1 (stereo not given)	–	-106	–	–	–	–
N#CC1=C(N)N2C(=C(C#N)C1c1ccc(Br)cc1)Nc1ccccc12 (stereo not given)	9.2µM	-100	?	·	?	·
SMILES	Marburg entry inh	HCMV antiviral	FMDV antiviral	VACV Venus inh	Lassa entry inh	VACV mCherry inh
COc1ccc(OC)c(CNC(=O)c2cc3cc4ccc(OC)cc4nc3o2)c1	–	–	–	–	–	–
Cc1cccc(NC(=O)C2CCN(S(=O)(=O)c3ccc(Cl)cc3)CC2)n1	?	?	?	–	–	–
COc1cc2nc(N3CCOCC3)nc(NC3CC3)c2cc1OC	·	·	·	–	·	–
COc1ccc(OC)c(/C=N/NC(=O)c2cc3c(OC)cccc3[nH]2)c1	10µM	–	–	–[7.34 µM]	–	–[7.34 µM]
COc1ccc(S(=O)(=O)N(CC(=O)N2CCc3ccccc3C2)c2ccc(C)cc2)cc1	–	–	–	–	6.3µM	–
COc1ccc(OCCSc2nnc(CCNC(=O)c3ccc(Cl)c(Cl)c3)n2C)cc1	–	–	?	·	–	·
CC(C)(C)C(=O)COc1ccccc1[N+](=O)[O-]	?	?	–	–	–	–
COc1ccc(CNC(=O)COc2ccc(S(=O)(=O)N3CCCCC3)cc2)cc1	–	–	–	–	–	–
CC[C@@H](C)CCCCC(=O)N[C@@H](CCNCS(=O)(=O)O)C(=O)N[C@H](C(=O)N[C@@H](CCNCS(=O)(=O)O)C(=O)N[C@H]1CCNC(=O)[C@H]([C@@H](C)O)NC(=O)[C@H](CCNCS(=O)(=O)O)NC(=O)[C@H](CCNCS(=O)(=O)O)NC(=O)[C@H](CC(C)C)NC(=O)[C@@H](CC(C)C)NC(=O)[C@H](CCNCS(=O)(=O)O)NC1=O)[C@@H](C)O	·	·	–	–	·	–
O=S(=O)(NCC(Nc1ccc(Cl)cc1)c1ccccc1)c1ccccc1 (stereo not given)	?	–	–	?	?	?
Cc1ccc(NC(=O)c2nc(S(=O)(=O)Cc3ccccc3)ncc2Cl)cc1	?	-98	28µM	?	–	–
O=C(Nc1cccc(Cl)c1)Nc1nccs1	–	–	–	·	–	·
Cc1cc(S(=O)(=O)NCCC2=CCCCC2)ccc1Br	–	–	–	–	–	–
COc1ccc(-c2csc(NC(=O)c3ccccc3F)n2)cc1	·	–	–	·	·	·
Cc1ccc(-c2nc(-c3ccccn3)no2)cc1Cl	?	-64	–	–	1.4µM	–
CCO[C@H]1OC(C(=O)N2CCN(C)CC2)=C[C@@H](C)[C@@H]1CCCO	·	-97	–	–	·	–
COC(=O)C1(C)NC(c2ccc(O)cc2)C2C(=O)N(c3ccc4c(c3)OCCO4)C(=O)C21 (stereo not given)	–	-73	–	·	–	·
COc1ccccc1C(CNC(=O)CNC(=O)c1cccc(Cl)c1)N1CCCC1 (stereo not given)	7.1µM	–	–	–	–	–
CC(C)Oc1cccc(C(=O)Nc2ccc3oc(-c4ccccc4)nc3c2)c1	·	–	–	–	–	–
CN(C)c1cccc(C(=O)N/N=C/c2ccccc2F)c1	?	–	–	–	10µM	–
C[C@H]1[C@@H](c2ccccc2)Oc2c(Cl)cccc2S(=O)(=O)N1C	?	–	·	·	·	·
O=C(Nc1ccccc1O)c1cc(S(=O)(=O)N2CCCC2)ccc1Cl	·	–	?	–	–	–
Cc1cc2cc(C(c3nnnn3C3CCCC3)N(Cc3cccnc3)Cc3ccco3)c(=O)[nH]c2cc1C (stereo not given)	4.11µM	-66.5	?	–	?	–
O=C1c2ccccc2S(=O)(=O)c2cc(N3CCN(C(=O)c4ccccc4)CC3)ccc21	·	–	40µM	?	·	–
CS(=O)(=O)c1ccc(Nc2nccc3[nH]c(-c4ccsc4)cc23)cc1	·	–	·	·	·	·

Screens as filed in PubChem BioAssay.
